# Assay outcomes from PubChem BioAssay.
# p53null 39C tox: qHTS Screen for Compounds that Selectively Target Cancer Cells with p53 Mutations: Cytotoxicity of p53 Null Cells at the Nonpermissive Temperature; H1299 p53-null (neo) cells, 39C, ATPlite viability, 24 h; Potency, µM (highest dose often 46.1 µM), for inactives: top-dose activity, negative = cell killing, actives largely listed as cytotoxic; actives 0.97% (n = 55,000); AID 904, 2007;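 also: potency is read from the fitted curve at half-maximal effect; 0% = DMSO only and -100% = full killing by 100 µM tamoxifen; nearly all actives have a fitted effect of over 50% in size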
#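 Following overnight plating at 37C (600 cells/well), H1299-neo or H1299-p53A138V cells are dosed up to 46 uM. Incubation lasts 24 hr at 39C before ATP detection.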
# S16 F2sN tox: Cell viability qHTS assay in S16 Pmp22-F2sN cells; S16 Pmp22-F2sN Schwann cells viability, CellTiter-Glo, 24 h; Potency, µM (series often up to 57.5 µM), inactives show at the top dose activity change, negative = cytotoxicity, hits mostly cytotoxic; actives 0.48% (n = 43,000); AID 1508642, 2021; also: potency is read from the fitted curve at half-maximal effect; % is scaled to controls: 0 for no effect and ±100 for the full control effect; nearly all actives have a fitted effect of over 65% in size
#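 Luminescence from CellTiter-Glo, read by CCD camera after a 15 min room-temperature incubation, served as the viability signal. Reporter Schwann cells (S16 Pmp22-F2sN) had been treated with pin-transferred compounds for 24 h at 37C.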
# p53null 32C kill: qHTS Screen for Compounds that Selectively Target Cancer Cells with p53 Mutations: Cytotoxicity of p53 Null Cells at the Permissive Temperature. AID 903, 2007. Potency, µM (top dose mostly 46.1 µM), without a hit: at the top dose activity change, negative = cytotoxicity, most hits filed as cytotoxic. H1299-neo p53 null cells, ATP luminescence, 24 h, 32C. actives 0.62% (n = 55,000);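 also: potency is read from the fitted curve at half-maximal effect; 0% = DMSO only and -100% = full killing by 100 µM tamoxifen; nearly all actives have a fitted effect of over 55% in size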
#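 H1299-neo (p53-null) cells, 600/well, were pre-incubated overnight at 37C, then exposed to compounds at up to 46 uM for 24 hr at 32C. Viability was measured as ATP content by luminescence, and AC50 values came from Hill fits.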
# mTORC1 inh: Acumen qHTS Assay for Inhibitors of the mTORC1 Signaling Pathway in MEF (Tsc2-/-, p53-/-) Cells: Sytravon | Tsc2-/- p53-/- MEF, phospho-rpS6 immunofluorescence/PI, 24 h | Potency, µM (doses to about 38.3 µM), inactives show at the highest dose activity change, negative = inhibition, most hits filed as inhibitors | actives 0.78% (n = 44,000);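 also: potency is read from the fitted curve at half-maximal effect; plate controls were DMSO for no effect and rapamycin for full effect; nearly all actives have a fitted effect of over 50% in size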
#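 Tsc2-/-, p53-/- MEFs (empty-vector stable line) in DMEM + 10% FBS were treated with compounds 24 h at 37 degree Celsius, fixed, and immunostained for phospho-rpS6 (Alexa-488) with propidium iodide counterstain. Laser-scanning cytometry gave % positive cells, normalized against 7.5 nM rapamycin and DMSO.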
# SKOV3 invasion: Primary qHTS assay for Inhibitors of ovarian cancer metastasis using an organotypic tumor microenvironment (TME) model; SKOV3ip1-GFP adhesion/invasion on 3D omental model, fluorescence; Potency, µM (top dose mostly 45.8 µM), inactives show at the highest dose activity change, negative = inhibition, usual class: inhibitors; actives 0.1% (n = 46,000); AID 1963576, 2024;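 also: potency is read from the fitted curve at half-maximal effect; plate controls were DMSO wells for no effect and tomatine positive control wells for full effect; nearly all actives have a fitted effect of over 65% in size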
#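 Adhesion/invasion was scored as fixed GFP-labeled SKOV3ip1 cell counts (488/509 nm), normalized to DMSO and tomatine controls. Cancer cells in serum-free medium, with four compound doses (0.36-46 umol/L), sat 2 hr at RT then 16 hr at 37 C on a 48 hr fibroblast/mesothelial/ECM culture.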
# PMP22 txn: Cell-based coincidence reporter assay to measure PMP22 gene transcription in S16 Pmp22-F2sN cells - Primary screen | S16 Pmp22-F2sN Schwann cells (luciferase reporters placed in the Pmp22 gene), FLuc/NLuc coincidence luminescence, 24 h | Potency, µM (doses to about 57.5 µM), for inactives: at the highest dose activity change, negative = inhibition, hits mostly inhibitors | actives 2% (n = 43,000); active = clear falling dose curves in both reporters; inconclusive = both reporters move, but less clearly or upward; inactive = either reporter flat; the % is the NLuc reporter signal; also: potency is read from the fitted curve at half-maximal effect; % is scaled to controls: 0 for no effect and ±100 for the full control effect
#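 Rat S16 Pmp22-F2sN cells, 500-1,000/well in phenol red-free DMEM + 10% FBS, compound-treated 24 h (37C, 5% CO2). Luminescence: FLuc read, Stop&Glo added, NLuc read.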
# NLuc sat counter: Biochemical NLuc saturation counterscreen for small molecule modulators of PMP22 gene expression - Nano-Glo assay. actives 4% (n = 690). Secreted NLuc enzyme (filtered S16 cell medium), Nano-Glo luminescence. shares compounds with PMP22 txn. Potency, µM (titrated, usually from 57.5 µM), inactives show at the highest dose activity change, negative = inhibition, most hits filed as inhibitors; also: potency is read from the fitted curve at half-maximal effect; % is scaled to controls: 0 for no effect and ±100 for the full control effect
# NLuc Km counter: Biochemical coelenterazine-based NLuc counterscreen for small molecule modulators of PMP22 gene expression - Km assay; shares compounds with PMP22 txn; secreted NLuc enzyme, coelenterazine luminescence, Km conditions; Potency, µM (highest dose often 57.5 µM), for inactives: at the highest dose activity change, negative = inhibition, hits mostly inhibitors; actives 5% (n = 690); AID 1508639, 2021; also: potency is read from the fitted curve at half-maximal effect; % is scaled to controls: 0 for no effect and ±100 for the full control effect
# FLuc counter: Biochemical FLuc counterscreen for small molecule modulators of PMP22 gene expression | shares compounds with PMP22 txn | purified P. pyralis FLuc, luminescence, 10 min | Potency, µM (titrated, usually from 57.5 µM), inactives show top-dose activity, negative = inhibition, actives largely listed as inhibitors | 690 tested, under 10 active | AID 1508640, 2021; also: % of control where 0% means no effect
# Target sequence (P08659 whole entry, looked up): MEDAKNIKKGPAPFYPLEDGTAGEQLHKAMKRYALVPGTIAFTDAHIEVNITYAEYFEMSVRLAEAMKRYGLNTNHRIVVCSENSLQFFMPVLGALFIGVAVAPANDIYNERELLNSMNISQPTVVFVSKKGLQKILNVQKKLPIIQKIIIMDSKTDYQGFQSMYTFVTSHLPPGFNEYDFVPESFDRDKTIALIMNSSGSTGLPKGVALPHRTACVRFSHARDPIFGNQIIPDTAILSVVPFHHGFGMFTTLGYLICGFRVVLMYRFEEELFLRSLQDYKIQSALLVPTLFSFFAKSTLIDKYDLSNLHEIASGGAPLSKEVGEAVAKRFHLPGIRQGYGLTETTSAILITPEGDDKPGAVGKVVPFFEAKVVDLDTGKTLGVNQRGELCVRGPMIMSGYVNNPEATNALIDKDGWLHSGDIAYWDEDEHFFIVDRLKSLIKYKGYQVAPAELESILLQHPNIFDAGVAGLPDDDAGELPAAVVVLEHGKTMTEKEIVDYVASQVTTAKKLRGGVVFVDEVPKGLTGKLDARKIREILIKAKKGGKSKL
# S16 viab conf: Cell viability qHTS assay in S16 Pmp22-F2sN cells - Confirmatory screen | shares compounds with PMP22 txn | S16 Schwann cells viability, CellTiter-Glo ATP luminescence, 24 h | Potency, µM (titrated, usually from 57.5 µM), inactives show top-dose activity change, negative = viability loss, actives largely listed as cytotoxic | actives 7% (n = 690); also: potency is read from the fitted curve at half-maximal effect; % is scaled to controls: 0 for no effect and ±100 for the full control effect
# PMP22 txn cnf: Cell-based coincidence reporter assay to measure PMP22 gene transcription in S16 Pmp22-F2sN cells - Confirmatory screen. S16 Schwann cells Pmp22-F2sN, dual luciferase, 24 h. shares compounds with PMP22 txn. actives 22% (n = 690). AID 1508646, 2021. Potency, µM (highest dose often 57.5 µM), without a hit: top-dose activity change, negative = inhibition, actives largely listed as inhibitors; active = clear falling dose curves in both reporters; inconclusive = both reporters move, but less clearly or upward; inactive = either reporter flat; the % is the FLuc reporter signal; also: potency is read from the fitted curve at half-maximal effect
# * marks the source's active call; other numbers are inactive results; i = inactive; u = inconclusive; x = not tested or not shown; [ ] = another dose, or the depositor's remark. The list is not random: actives were taken first. Their share in the collection is about 3.1%. Unless noted, calls follow the shape of the dose curve; as a rule, active = well fitted curve in the direction sought with a large enough effect; inconclusive = small, poorly fitted or top-dose-only effect, or another doubt; inactive = no such curve, though single readings can be large; an effect the other way counts as inactive or inconclusive.
SMILES,p53null 39C tox,S16 F2sN tox,p53null 32C kill,mTORC1 inh,SKOV3 invasion,PMP22 txn,NLuc sat counter,NLuc Km counter,FLuc counter,S16 viab conf,PMP22 txn cnf
CCOC(=O)c1cc2c(=O)n3ccccc3nc2n(CC2CCCO2)c1=NC(=O)c1ccc(OC)cc1OC (stereo not given),-2.2%,-17.1%,-0.4%,-1.3%,-2.5%,-17.8%,x,x,x,x,x
Clc1cccc(N2CCN(c3ncnc4c3nc3n4CCCCC3)CC2)c1,u,-10.2%,-17.9%,-21.1%,i,20µM*,u,13.7µM*,-2.9%,u,u
CCOc1ccc(CCNC(=O)c2c(C)oc3ncn(CC(C)C)c(=O)c23)cc1,-28.6%,2.0%,-5.2%,4.8%,10.6%,20µM*,u,1.7%,u,2.2%,-32.2%
CN(C[C@@H]1COCCO1)S(=O)(=O)Nc1ccc2ccc3ncc(-c4cnn(C)c4)cc3c(=O)c2c1,x,x,x,x,26.9%,x,x,x,x,x,x
Oc1ccc(-c2ccc(-c3cc(Nc4cccc(CNC5CC5)c4)n[nH]3)cc2)c(O)c1,x,x,x,x,19.7%,x,x,x,x,x,x
CCOc1ccccc1C(=O)N(Cc1ccc(N(C)C)cc1)Cc1ccco1,13.3%,1.9%,20.6%,-3.7%,i,u,x,x,x,x,x
COc1cc(NC(=O)Cn2ccn(-c3cc(C)cc(C)c3)c(=O)c2=O)cc(OC)c1,-21.3%,8.4%,-10.7%,10.5%,10.0%,-3.1%,x,x,x,x,x
Cc1ccc(Cl)cc1NC(=O)c1oc2ccc(S(=O)(=O)N3CCC4(CC3)OCCO4)cc2c1C,-4.1%,3.5%,3.4%,7.6%,i,7.51µM*,-11.2%,2.4%,0.7%,u,u
CCOc1ccc(-c2c(C)nn3c(C)c(C(=O)NCC(C)c4ccccc4)cnc23)cc1OCC (stereo not given),47.8%,3.8%,11.5%,-16.5%,i,16.8µM*,u,u,-3.0%,-15.8%,u
CN(C1CCCCC1)S(=O)(=O)c1ccc2c(c1)c(=O)c(C(=O)NCc1ccc(Cl)cc1)cn2C,-8.4%,-1.2%,0.6%,0.2%,-6.9%,u,-1.3%,7.4%,7.1%,-11.1%,-31.1%
CCOc1ccc(CCNC(=O)c2ccc(Nc3nc4ccccc4n4nnnc34)cc2)cc1OCC,-8.8%,-26.9%,-2.9%,-0.8%,-27.8%,u,x,x,x,x,x
CC1(C)CCC[C@@]2(C)[C@@H]1CC[C@@]1(C)OC(=O)C[C@H]21,x,x,x,x,-7.7%,x,x,x,x,x,x
CCc1ccc(CNc2ncc(-c3cccc(OC)c3)n2C)cc1,-20.5%,u,-18.7%,13.1µM*,5.62µM*,u,-8.5%,-6.6%,-10.3%,u,u
COCCN1Cc2cccc(C(=O)Nc3ccc(Cl)cc3Cl)c2C1=O,2.5%,-26.3%,-3.5%,-8.6%,i,18.9µM*,u,u,-8.4%,8.3%,-44.2%
Cc1ccc(CCNC(=O)c2ccc(Nc3nc4ccccc4n4nnnc34)cc2)cc1,-27.3%,-9.6%,-6.3%,1.0%,1.6%,u,-12.6%,1.2%,-3.0%,24.3µM*,u
COC(=O)COc1ccc(-c2nnc(Nc3ccc(O)cc3)c3ccccc23)cc1,0.0%,u,20.3%,u,2.51µM*,11.2µM*,12.2µM*,10.9µM*,-16.4%,-18.7%,u
CC(C)c1ccc(NC(=O)N2CCN(c3ccc(Cl)c(Cl)c3)CC2)cc1,u,-15.7%,41.7%,-18.0%,-22.7%,11.3µM*,u,u,-18.2%,-13.9%,u
Cc1cccc(NC(=O)Cn2c(/C=C/c3ccccc3)nc3ccccc32)c1,0.1%[1.84 µM],x,x,x,x,x,x,x,x,x,x
CCOc1ccc(-n2nc3ccc(NC(=O)Cc4ccccc4)cc3n2)cc1,27.9%,u,-7.1%,2.2%,u,5.04µM*,-5.0%,1.1%,u,3.5%,-2.4%
COc1cccc(Nc2c(C(N)=O)cnc3c(C)cc(S(=O)(=O)c4cccc(C(=O)N(C)C)c4)cc23)c1,x,x,x,x,-8.7%[23.2 µM],x,x,x,x,x,x
CCOCCOC(=O)c1ccc2c(c1)N(Cc1ccccc1C#N)C(=O)c1ccccc1S2(=O)=O,-8.2%,0.1%,7.5%,3.9%,i,10.5%,x,x,x,x,x
Cc1ccc(S(=O)(=O)N2CCN(Cc3noc(CCC(=O)N4CCCCC4)n3)CC2)c(C)c1,-8.7%,-22.4%,-4.4%,-10.8%,-3.9%,u,0.0%,3.2%,2.6%,-13.1%,-15.6%
